Assay results taken from PubChem BioAssay AID1159580 (chemical genetic matrix, 2015).
Screen size: about 5,500 compounds; about 2,000 (36%) were called active. Roughly 18% stayed inconclusive and do not appear here. No stated cut-off is given here; in the data, active means normalized growth mostly below about 0.91 (no sharp cut-off); inconclusive means no clear call, values can overlap the other calls; inactive means mostly above about 0.92. The list shows a part of the results.

Assay: chemical genetic growth profiling, strain panel (AID 1159580);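 further: tested at 20 µM; growth read once vehicle control cultures reached saturation at 30 °C; 1 = growth at the plate median or of vehicle wells; lower values mean less growth of the strain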
Conditions: growth OD

Measured: normalized growth

CC(=O)S[C@@H]1CC2=CC(=O)CC[C@]2(C)[C@H]2CC[C@@]3(C)[C@@H](CC[C@@]34CCC(=O)O4)C12 (stereo not given in full)
inactive: S. cerevisiae deletion strains, locus YJR043C, strain POL32, hits give low values 1.01 | S. cerevisiae deletion strains, locus YJR066W, strain TOR1, hits give low values 0.981 | S. cerevisiae deletion strains, locus YJR075W, strain HOC1, hits give low values 1.01 | S. cerevisiae deletion strains, locus YKL009W, strain mrt4, hits give low values 1.01 | S. cerevisiae deletion strains, locus YKL068W, hits give low values 1.01 | S. cerevisiae deletion strains, locus YKL085W, strain MDH1 (second series), hits give low values 1.01 | S. cerevisiae deletion strains, locus YKL085W, strain MDH1, hits give low values 1.01 | S. cerevisiae deletion strains, locus YKL160W, strain elf1, hits give low values 1.03 | S. cerevisiae deletion strains, locus YKL190W, strain CNB1, hits give low values 0.995 | S. cerevisiae deletion strains, locus YKR001C, strain vps1, hits give low values 1.03 | S. cerevisiae deletion strains, locus YKR026C, strain gcn3, hits give low values 1.01 | S. cerevisiae deletion strains, locus YKR091W, strain srl3, hits give low values 1.01 | S. cerevisiae deletion strains, locus YLL001W, strain dnm1, hits give low values 1.05 | S. cerevisiae deletion strains, locus YLL026W, hits give low values 1.01 | S. cerevisiae deletion strains, locus YLL041C, strain sdh2, hits give low values 1.01 | S. cerevisiae deletion strains, locus YLR027C, strain aat2, hits give low values 1.02 | S. cerevisiae deletion strains, locus YLR039C, strain RIC1, hits give low values 1.02 | S. cerevisiae deletion strains, locus YLR058C, strain SHM2, hits give low values 1 | S. cerevisiae deletion strains, locus YLR102C, strain apc9, hits give low values 1.02 | S. cerevisiae deletion strains, locus YLR113W, strain HOG1, hits give low values 1.03 | S. cerevisiae deletion strains, locus YLR221C, strain rsa3, hits give low values 0.984 | S. cerevisiae deletion strains, locus YLR258W, strain gsy2, hits give low values 0.997 | S. cerevisiae deletion strains, locus YLR262C, strain YPT6 (second series), hits give low values 1.03 | S. cerevisiae deletion strains, locus YLR262C, strain YPT6, hits give low values 1.04 | S. cerevisiae deletion strains, locus YLR268W, strain sec22, hits give low values 1.03 | S. cerevisiae deletion strains, locus YLR320W, strain mms22, hits give low values 0.975 | S. cerevisiae deletion strains, locus YLR330W, strain CHS5, hits give low values 1.01 | S. cerevisiae deletion strains, locus YLR342W, strain FKS1 (second series), hits give low values 1 | S. cerevisiae deletion strains, locus YLR342W, strain FKS1, hits give low values 1.05 | S. cerevisiae deletion strains, locus YLR357W, strain rsc2, hits give low values 1.06 | S. cerevisiae deletion strains, locus YLR370C, strain arc18, hits give low values 1.02 | S. cerevisiae deletion strains, locus YLR371W, strain rom2, hits give low values 1.03 | S. cerevisiae deletion strains, locus YLR384C, strain iki3, hits give low values 1.01 | S. cerevisiae deletion strains, locus YLR418C, strain cdc73, hits give low values 1.03 | S. cerevisiae deletion strains, locus YML016C, strain PPZ1, hits give low values 1 | S. cerevisiae deletion strains, locus YML032C, strain rad52, hits give low values 1.02 | S. cerevisiae deletion strains, locus YML120C, strain ndi1, hits give low values 1.02 | S. cerevisiae deletion strains, locus YML124C, strain tub3, hits give low values 1.04 | S. cerevisiae deletion strains, locus YMR058W, strain fet3, hits give low values 1.01 | S. cerevisiae deletion strains, locus YMR078C, strain ctf18, hits give low values 1.03 | S. cerevisiae deletion strains, locus YMR125W, strain sto1, hits give low values 1.01 | S. cerevisiae deletion strains, locus YMR129W, hits give low values 1.01 | S. cerevisiae deletion strains, locus YMR205C, strain PFK2, hits give low values 1.02 | S. cerevisiae deletion strains, locus YMR223W, strain ubp8, hits give low values 1.03 | S. cerevisiae deletion strains, locus YMR231W, strain pep5, hits give low values 1.01 | S. cerevisiae deletion strains, locus YMR307W, strain GAS1, hits give low values 0.999 | S. cerevisiae deletion strains, locus YNL067W, strain RPL9B, hits give low values 1.01 | S. cerevisiae deletion strains, locus YNL071W, strain lat1, hits give low values 1.01 | S. cerevisiae deletion strains, locus YNL183C, strain NPR1, hits give low values 0.977 | S. cerevisiae deletion strains, locus YNL209W, strain ssb2, hits give low values 1.01 | S. cerevisiae deletion strains, locus YNL233W, strain BNI4, hits give low values 1.01 | S. cerevisiae deletion strains, locus YNL248C, strain rpa49, hits give low values 0.97 | S. cerevisiae deletion strains, locus YNL250W, strain rad50, hits give low values 1.02 | S. cerevisiae deletion strains, locus YNL271C, strain bni1, hits give low values 1.04 | S. cerevisiae deletion strains, locus YNL298W, strain CLA4, hits give low values 1.04 | S. cerevisiae deletion strains, locus YNL307C, strain MCK1, hits give low values 1.04 | S. cerevisiae deletion strains, locus YNL322C, strain KRE1 (second series), hits give low values 1 | S. cerevisiae deletion strains, locus YNL322C, strain KRE1, hits give low values 1 | S. cerevisiae deletion strains, locus YNR049C, strain mso1, hits give low values 1.01 | S. cerevisiae deletion strains, locus YNR052C, strain pop2, hits give low values 1.02 | S. cerevisiae deletion strains, locus YOL006C, strain TOP1, hits give low values 0.994 | S. cerevisiae deletion strains, locus YOL012C, strain htz1 1.16 | S. cerevisiae deletion strains, locus YOL147C, strain pex11, hits give low values 1.02 | S. cerevisiae deletion strains, locus YOR001W, strain rrp6, hits give low values 1.03 | S. cerevisiae deletion strains, locus YOR061W, strain CKA2, hits give low values 1 | S. cerevisiae deletion strains, locus YOR069W, strain VPS5, hits give low values 1 | S. cerevisiae deletion strains, locus YOR070C, strain gyp1, hits give low values 0.996 | S. cerevisiae deletion strains, locus YOR080W, strain dia2, hits give low values 1.03 | S. cerevisiae deletion strains, locus YOR083W, strain WHI5, hits give low values 1 | S. cerevisiae deletion strains, locus YOR106W, strain vam3, hits give low values 1.04 | S. cerevisiae deletion strains, locus YOR136W, strain idh2, hits give low values 1.03 | S. cerevisiae deletion strains, locus YOR144C, strain elg1, hits give low values 1.01 | S. cerevisiae deletion strains, locus YOR184W, strain ser1, hits give low values 1.03 | S. cerevisiae deletion strains, locus YOR231W, strain MKK1, hits give low values 1.02 | S. cerevisiae deletion strains, locus YOR265W, strain rbl2, hits give low values 1.01 | S. cerevisiae deletion strains, locus YOR270C, strain vph1, hits give low values 0.968 | S. cerevisiae deletion strains, locus YOR290C, strain snf2, hits give low values 0.977 | S. cerevisiae deletion strains, locus YOR316C, strain cot1, hits give low values 1.03 | S. cerevisiae deletion strains, locus YPL051W, strain arl3, hits give low values 1.01 | S. cerevisiae deletion strains, locus YPL078C, strain atp4, hits give low values 1.04 | S. cerevisiae deletion strains, locus YPL106C, strain sse1, hits give low values 0.985 | S. cerevisiae deletion strains, locus YPL240C, strain hsp82, hits give low values 1 | S. cerevisiae deletion strains, locus YPL241C, strain CIN2, hits give low values 1 | S. cerevisiae deletion strains, locus YPL256C, strain CLN2, hits give low values 1.09 | S. cerevisiae deletion strains, locus YPR119W, strain clb2, hits give low values 1.03 | S. cerevisiae deletion strains, locus YPR141C, strain kar3, hits give low values 1.03 | S. cerevisiae deletion strains, locus YPR163C, strain tif3, hits give low values 1.04 | S. cerevisiae deletion strains, locus YPR167C, strain met16, hits give low values 1.03 | S. cerevisiae deletion strains, strain wtn01, hits give low values 1.03 | S. cerevisiae strains, strain wild type, hits give low values 1
